Compounds with a hit are over-represented: about 19% of the library has one in this group of screens.
HT1080 IDH1KD tx = HT-1080 IDH1 knockdown cell toxicity (counter line). HT-1080 IDH1 knockdown viability, ATP luminescence, 48 h. 360,000 tested, 2% active. Potency, µM (top dose mostly 46.1 µM), actives largely listed as cytotoxic
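CellTiter-Glo luminescence after 48 h compound exposure at 37 degrees C of IDH1-knockdown HT-1080 cells in 5% FBS RPMI. %Activity scaled between DMSO wells and cell-free media wells, with curves fitted and assigned curve classes.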
DT40 TDP1 no CPT = qHTS for Inhibitors of human tyrosyl-DNA phosphodiesterase 1 (TDP1): qHTS in cells in absence of CPT. DT40 Tdp1-/- hTDP1 cells, no CPT, ATP luminescence, 48 h. Potency, µM (titrated, usually from 46.2 µM), usual class: inhibitors. 420,000 tested, 15% active. AID 686978, 2013; note: nearly all actives have a fitted effect of over 55% in size
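Growth of hTDP1-complemented DT40 Tdp1-knockout cells is measured by ATP luminescence after at least 48 hr compound exposure at 37 °C, with DMSO substituting for the 20 nM CPT used in the parallel screen.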
IL-1B inflam inh = inflammasome signaling inhibition, IL-1 beta readout | THP-1 LPS/ATP IL-1B secretion, AlphaLISA, 16 h; hits give low values | 360,000 tested, 4.7% active | activity change, % at 57.5 µM | AID 743279; in the data active = activity change below about -50%; inconclusive = mostly about -30% to -49%
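Secreted IL-1B measured by AlphaLISA bead assay after 16 h compound exposure of THP-1 cells; compounds (final up to 57.5 uM) added 1 h before LPS (250 ng/mL) and ATP (1.25 mM) stimulation; lower signal means less secretion.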
HT1080NT lethal = kills 2HG-producing HT-1080-NT fibrosarcoma cells; HT-1080-NT fibrosarcoma viability, CellTiter-Glo ATP luminescence, 48 h; Potency, µM (series often up to 46.1 µM), actives largely listed as cytotoxic; 360,000 tested, 1.6% active;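 note: NT is the 2HG producing partner of a matched IDH1 knockdown line; nearly all actives have a fitted effect of over 55% in size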
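Compounds were tested in concentration-response format on HT-1080-NT cells for 48 hours at 37 degrees C. Cell viability came from CellTiter-Glo luminescence; curves were classified by r2, response magnitude and activity.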
TDP1 cell CPT = growth inhibition of DT40 Tdp1-/-;hTDP1 cells with camptothecin (screen for TDP1 inhibitors); chicken DT40 Tdp1-/-;hTDP1 cells + 20 nM CPT, ATP luminescence, 48 h; 420,000 tested, 12% active; Potency, µM (highest dose often 46.2 µM), actives largely listed as inhibitors; note: nearly all actives have a fitted effect of over 55% in size
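Chicken DT40 Tdp1-/- cells stably complemented with human TDP1 were seeded at 400 cells/well in medium containing 20 nM camptothecin, exposed to pin-transferred compounds, and grown at 37 °C for at least 48 hr. Viability was read as ATP luminescence.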
Large screens that a line does not name were inactive. Unless noted, calls come from the whole dose curve; as a rule, active = well fitted curve in the direction sought with a large enough effect; inconclusive = small, poorly fitted or top-dose-only effect, or another doubt; inactive = no such curve, though single readings can be large; an effect the other way counts as inactive or inconclusive.

CCOc1ccc(S(=O)(=O)N(CC)CC(=O)NC2CCS(=O)(=O)C2)cc1 (stereo not given)	none
CCC1CN(CC(=O)NC(c2ccccn2)C(F)(F)F)Cc2cc(OC)ccc2O1 (stereo not given)	none (no result: HT1080 IDH1KD tx, IL-1B inflam inh, HT1080NT lethal)
CCc1cc(-c2cnnn2Cc2ccccc2)ccc1-c1cn(CC(C)C)nn1	HT1080 IDH1KD tx inconclusive, DT40 TDP1 no CPT 10µM, IL-1B inflam inh inconclusive, HT1080NT lethal inconclusive, TDP1 cell CPT inconclusive
O=C(OCC(=O)N1CCCC1=O)c1cc2ccccc2o1	none
CN=c1scc(C)n1/N=C/c1ccc(O)c(O)c1O	DT40 TDP1 no CPT 18µM, IL-1B inflam inh inconclusive, TDP1 cell CPT 16µM
Cc1ccc2nc(NC(=O)CSc3nccn3Cc3ccc(F)cc3)sc2c1	DT40 TDP1 no CPT 18µM, TDP1 cell CPT 16µM (no result: HT1080 IDH1KD tx, IL-1B inflam inh, HT1080NT lethal)
CC1=CC(=O)C(C(C)C)=C/C1=C(\c1cc(C(C)C)c(OP(=O)(O)O)cc1C)c1ccccc1C(=O)O	HT1080 IDH1KD tx 23µM, DT40 TDP1 no CPT 21µM, HT1080NT lethal inconclusive, TDP1 cell CPT inconclusive
CC1=C(C(=O)Nc2cccc(C(=O)NC(C)c3ccccc3)c2)SCCO1 (stereo not given)	DT40 TDP1 no CPT 16µM, TDP1 cell CPT inconclusive
COc1cccc(-c2cnc(C(O)c3cc(Cl)cc(Cl)c3)[nH]2)c1 (stereo not given)	HT1080 IDH1KD tx inconclusive, DT40 TDP1 no CPT inconclusive, HT1080NT lethal inconclusive, TDP1 cell CPT 23µM
COc1ccc(-c2cc3c(=O)n(CC(=O)N4CCCC4)ncn3n2)cc1	none
CSCCC(c1nc2ccccc2[nH]1)n1c(C)nc2ccccc21 (stereo not given)	none
CCC(C)c1ccc(NC(=O)C2CCN(c3ncccn3)CC2)cc1 (stereo not given)	DT40 TDP1 no CPT inconclusive, HT1080NT lethal inconclusive, TDP1 cell CPT inconclusive
CCC(=O)NC(=S)Nc1ccc(NC(=O)c2ccc(C)c([N+](=O)[O-])c2)cc1	DT40 TDP1 no CPT 8.2µM, TDP1 cell CPT inconclusive
C=CCNc1nc(-c2sc(NC(=O)CC)nc2C)cs1	HT1080 IDH1KD tx inconclusive, DT40 TDP1 no CPT inconclusive, IL-1B inflam inh inconclusive, TDP1 cell CPT inconclusive
Cc1ccc(S(=O)(=O)N(C)C)cc1NC(=O)c1cc(-c2ccco2)nc2ccccc12	DT40 TDP1 no CPT 18µM, TDP1 cell CPT 13µM
CCOC(=O)c1[nH]c2ccc(C)cc2c1N	DT40 TDP1 no CPT inconclusive, TDP1 cell CPT inconclusive
Cc1ccc(S(=O)(=O)Cc2ccc(C(=O)N3CCN(c4cc(C)ccc4C)CC3)o2)cc1	DT40 TDP1 no CPT 11.6µM, TDP1 cell CPT 14.6µM
C[C@@H]1CCCCO[C@H](CN(C)C(=O)Nc2ccc3c(c2)OCO3)[C@@H](C)CN([C@H](C)CO)C(=O)c2cc(NS(=O)(=O)c3ccc(F)cc3)ccc2O1	DT40 TDP1 no CPT 20.6µM, TDP1 cell CPT inconclusive
Cc1ccc(-c2noc(-c3cccnc3N(C)Cc3ccc(Cl)cc3)n2)cc1	none (no result: HT1080 IDH1KD tx, IL-1B inflam inh, HT1080NT lethal)
COc1ccc(CC2(CO)CCN(Cc3cnn(-c4ccc(F)cc4)c3)CC2)cc1	DT40 TDP1 no CPT inconclusive
N#C/C(C(N)=O)=c1/ccc2c(c1)N1C3=C(CCCC3)CC3CCCCC31N=2 (stereo not given)	DT40 TDP1 no CPT 13µM, IL-1B inflam inh -101.8, TDP1 cell CPT 14.6µM
Cc1ccc(NCC(=O)N/N=C/c2ccc(OC(=O)c3ccco3)cc2)cc1	HT1080 IDH1KD tx inconclusive, HT1080NT lethal inconclusive, TDP1 cell CPT inconclusive
Cc1c(CN2CCOc3c(cc(-c4ncc(C(F)(F)F)cc4Cl)cc3OCC3CCCO3)C2)cnn1C (stereo not given)	none (no result: HT1080 IDH1KD tx, IL-1B inflam inh, HT1080NT lethal)
CC1(C(=O)Nc2cccc(C(F)(F)F)c2)Cc2c(-c3ccccc3)ccnc2O1 (stereo not given)	HT1080 IDH1KD tx inconclusive, DT40 TDP1 no CPT inconclusive, HT1080NT lethal inconclusive, TDP1 cell CPT inconclusive
COC(=O)C1CCN(C(=O)c2ccc3nc(-c4cccc(OC)c4)oc3c2)CC1	none
CC(C)(C)c1nnc(NS(=O)(=O)c2ccccc2)s1	none (no result: HT1080 IDH1KD tx, IL-1B inflam inh, HT1080NT lethal)
Cc1ccc2nc3sc(C(=O)N4CCCc5ccccc54)c(N)c3cc2c1	DT40 TDP1 no CPT 15µM, TDP1 cell CPT inconclusive
COc1ccccc1C(CNC(=O)COc1ccccc1C)N1CCCC1 (stereo not given)	none
COc1ccccc1N(CCC#N)C(=S)Nc1ccc(S(=O)(=O)N2CCOCC2)cc1	DT40 TDP1 no CPT inconclusive
O=C(NC(=S)NNC(=O)c1cccs1)c1ccccc1	HT1080 IDH1KD tx inconclusive, DT40 TDP1 no CPT 15µM, HT1080NT lethal inconclusive, TDP1 cell CPT inconclusive
O=C(Nc1ccc(S(=O)(=O)NC2=NCCCCC2)cc1)c1ccc([N+](=O)[O-])s1	HT1080 IDH1KD tx inconclusive, DT40 TDP1 no CPT 10µM, IL-1B inflam inh -57, HT1080NT lethal inconclusive, TDP1 cell CPT 5.2µM
COc1ccccc1NC(=O)c1c(NC(=O)COc2ccccc2)sc2c1CCCCC2	none (no result: HT1080 IDH1KD tx, IL-1B inflam inh, HT1080NT lethal)
Cc1cc(C(=O)COc2cccnc2[N+](=O)[O-])c(C)n1-c1ccccc1	HT1080 IDH1KD tx inconclusive, DT40 TDP1 no CPT 21µM, TDP1 cell CPT inconclusive
O=C(O)CCC(=O)N1CN2CN(C(=O)CCC(=O)O)CC([N+](=O)[O-])(C2)C1	none
CC1(C(=O)Nc2ccc(Cl)c(C(F)(F)F)c2)Cc2c(-c3ccc(C(N)=O)cc3)ccnc2O1 (stereo not given)	HT1080 IDH1KD tx 16µM, DT40 TDP1 no CPT 15µM, HT1080NT lethal 16µM, TDP1 cell CPT 18µM
O=C(c1cc(Br)ccc1Cl)N1CCN(c2ccccn2)CC1	none
COc1ccc(-c2csc3ncnc(N4CCN(CCO)CC4)c23)cc1	DT40 TDP1 no CPT inconclusive
O=C(N/N=C/c1cccc(Br)c1)c1ccc(Br)cc1	none
Cc1cc(CSc2ccccc2)ccc1NC(=O)c1ccc(Cl)c([N+](=O)[O-])c1	DT40 TDP1 no CPT inconclusive, IL-1B inflam inh inconclusive, TDP1 cell CPT inconclusive
Cc1ccc(NC(=O)C2CCCN(S(=O)(=O)c3c(C)noc3/C=C/N(C)C)C2)cc1F (stereo not given)	HT1080 IDH1KD tx inconclusive, DT40 TDP1 no CPT 18µM, TDP1 cell CPT inconclusive
O=C(c1cn(-c2ccccc2)nc1-c1cccs1)N(CCO)Cc1ccccc1	DT40 TDP1 no CPT 18µM
CCc1ccc(NC(=O)CSCc2ccc(C(=O)O)cc2)cc1	none
O=C1NC[C@H](c2ccccc2)OC(=O)[C@H](Cc2ccc(F)cc2)CC/C=C/C[C@@H]1CC(=O)N(CCO)Cc1ccccc1	DT40 TDP1 no CPT 10µM, HT1080NT lethal inconclusive, TDP1 cell CPT 9.2µM (no result: HT1080 IDH1KD tx)
Cc1cc(C(=O)NCC2CCC3(CCN(Cc4cccc(F)c4F)CC3)O2)n(C)n1 (stereo not given)	DT40 TDP1 no CPT 11.6µM, TDP1 cell CPT 20.6µM (no result: HT1080 IDH1KD tx, IL-1B inflam inh, HT1080NT lethal)
